Screening results from PubChem.
Rin1 Abl inh: inhibitors of Rin1-Abl protein binding, primary screen, biochemical, TR-FRET; inhibition, % at 7.35 µM; 0.4% of 360,000 active; AID 588664, 2011; in the data active means inhibition above about 5%, passing the limit was not always enough
LEDGF integ inh: blockers of LEDGF/p75-dependent integrase strand transfer – biochemical, TR-FRET, high throughput, primary screen. HIV-1 integrase (with human LEDGF/p75). TR-FRET IN-LEDGF/p75 DNA integration, Eu/Cy5. inhibition, % at 3.7 µM. 0.64% of 370,000 active. AID 743269, 2014;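 active means inhibition above the screen-wide mean plus 3 SD, cut at about 13% in these data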;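 further: signal is the Cy5 over europium emission ratio at 671 and 618 nm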
TCR CD3 inh: inhibitors of human TCR-CD3 interaction, primary screen, biochemical, fluorescence, TAMRA-labeled TCR probe. inhibition, % at 9.4 µM. 0.37% of 360,000 active; in the data active means inhibition above about 19%;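 further: recombinant mutant TCR 2C K166C tagged with TAMRA read by polarization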
UHRF1 MBD2 ctr: UHRF1 methylated DNA binding inhibitors, primary screen, counter-screen for MBD2 inhibitor project, biochemical, TR-FRET, human UHRF1, single concentration; 0.75% of 370,000 active; AID 687016, 2013; inhibition, % at 4.4 µM; E3 ubiquitin-protein ligase UHRF1 (Homo sapiens), Q96T88; UHRF1 binding to methylated oligo; in the data active means inhibition above about 21%;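 further: UHRF1 SRA domain binding a hemimethylated CpG hairpin DNA probe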
MBD2 DNA inh: inhibitors of MBD2 binding to methylated DNA, primary screen, biochemical, TR-FRET, DNA-binding domain, human | AID 686964, 2013 | Methyl-CpG-binding domain protein 2 (Homo sapiens), Q9UBB5 | 0.31% of 370,000 active | MBD2 binding to methylated oligonucleotide | inhibition, % at 4.4 µM; in the data active means inhibition above about 13%
Target sequence (Q9UBB5 whole entry, looked up, the tested form may be a part): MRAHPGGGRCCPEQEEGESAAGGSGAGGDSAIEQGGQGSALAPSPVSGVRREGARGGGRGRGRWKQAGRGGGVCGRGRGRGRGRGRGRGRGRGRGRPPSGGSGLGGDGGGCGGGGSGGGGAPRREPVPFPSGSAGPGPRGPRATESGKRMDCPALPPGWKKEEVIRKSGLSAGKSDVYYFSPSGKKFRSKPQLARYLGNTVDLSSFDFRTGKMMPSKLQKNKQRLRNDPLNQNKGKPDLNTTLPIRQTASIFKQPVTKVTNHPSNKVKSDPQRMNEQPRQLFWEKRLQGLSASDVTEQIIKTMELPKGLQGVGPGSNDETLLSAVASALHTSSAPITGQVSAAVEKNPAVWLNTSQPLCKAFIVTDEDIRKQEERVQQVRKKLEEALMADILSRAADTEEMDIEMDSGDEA
Rin1-Abl confirm: Rin1-Abl binding inhibitor retest, confirmation, biochemical, TR-FRET | shares compounds with Rin1 Abl inh | purified proteins | inhibition, % at 7.35 µM | 49% of 1,300 active | AID 602124, 2011
GFP quencher: GFP fluorescence inhibitors and quenchers, artefact control for Rin1-Abl interaction inhibitor project, biochemical. 8.5% of 1,300 active. shares compounds with Rin1 Abl inh. inhibitors/quenchers counterscreen. inhibition, % at 6.75 µM;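 further: ABL1-eGFP fusion protein alone without its partner RIN1-SBP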
GFP quench DR: GFP fluorescence inhibitors and quenchers, dose response, artefact control for Rin1-Abl interaction inhibitor project, biochemical. GFP fluorescence interference/quenching counterscreen. 230 tested, under 10 active. IC50, µM. AID 602182, 2012. shares compounds with Rin1 Abl inh; call rule not given here;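 further: ABL1-eGFP fusion protein alone without its RIN1 binding partner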
Each line names hits and unclear results; the compound was inactive in the other large screens (follow-up assays come after a bar, where shown). Rows were chosen to be rich in hits. Some 2% of all compounds tested hit in one or more screens of this group. Unless noted, no stated cut-off is given here; in the data, active means inhibition above about 6.5%; inactive means the rest.

Cc1ccc(S(=O)(=O)N2CCN(C(=O)COC(=O)CCOc3ccccc3)CC2)c(C)c1	none
COc1ccc(CNC(=O)C2(C)Cc3c(-c4cccc(C(N)=O)c4)ccnc3O2)cc1OC (stereo not drawn)	Rin1 Abl inh 11.1 | Rin1-Abl confirm 7.2 | GFP quencher inactive
O=C(NC1CCCC1)c1ccc(CS(=O)Cc2ccccc2Cl)o1 (stereo not drawn)	Rin1 Abl inh 18.3 | Rin1-Abl confirm inactive | GFP quencher inactive
OCC1OC(n2cnc3c(NCc4ccccc4O)ncnc32)C(O)C1O (stereo not drawn)	Rin1 Abl inh 20.5 | Rin1-Abl confirm 16.8 | GFP quencher inactive | GFP quench DR inactive
NC(CO)c1csc(Nc2ccc(C(F)(F)F)cn2)n1 (stereo not drawn)	none
CCCOc1ccc(/C=N\NC(=O)CCc2n[nH]c(=O)[nH]c2=O)cc1OC	Rin1 Abl inh 7.8 | Rin1-Abl confirm 8.8 | GFP quencher inactive
CCCCN(C)C(=O)c1ccc(Nc2nc(C(N)Cc3ccc(C(F)(F)F)cc3)cs2)nc1 (stereo not drawn)	Rin1 Abl inh 8.1 | Rin1-Abl confirm inactive | GFP quencher inactive
CC1CC(C)CN(C(=O)COC(=O)c2ccc(N3CCCC3=O)cc2)C1 (stereo not drawn)	none
Cc1ccc(C(C)NC(=O)C23CC4CC(CC(C4)C2)C3)cc1 (stereo not drawn)	Rin1 Abl inh 6.0 | Rin1-Abl confirm inactive | GFP quencher inactive
COc1ccc2cnn(CCOc3ccccc3)c(=O)c2c1OC	Rin1 Abl inh 14.1 | Rin1-Abl confirm inactive | GFP quencher inactive
O=C(Cc1c(F)cccc1Cl)NNC(=O)Nc1ccc2c(c1)OCO2	Rin1 Abl inh 14.0 | Rin1-Abl confirm inactive | GFP quencher inactive
CCCc1c(O)nc(SCCN(CC)CC)[nH]c1=O	Rin1 Abl inh 7.6 | Rin1-Abl confirm inactive | GFP quencher inactive
COC(=O)COc1cccc(NC(=O)COc2ccccc2)c1	Rin1 Abl inh 7.5 | Rin1-Abl confirm inactive | GFP quencher inactive
Cc1cc(Cl)c(OCCCCN2CCOCC2)c(Br)c1	none
COc1ccc(Cl)cc1NS(=O)(=O)c1cccc(C(=O)NCCCN2CCOCC2)c1	none
Cc1ccc(NC(=O)CN(C)C(=O)CSc2nc3ccccc3c(=O)n2CCO)cc1	Rin1 Abl inh 10.7 | Rin1-Abl confirm 9.0 | GFP quencher inactive
Cn1c(=O)c2c(nc3n2CC(O)CN3c2ccc(O)cc2)n(C)c1=O (stereo not drawn)	none
NC(=O)NCCC1=CCCCC1	none
COc1ccc(CNC2CCCc3ccccc32)c(OC)c1 (stereo not drawn)	Rin1 Abl inh 6.2 | Rin1-Abl confirm inactive | GFP quencher inactive
Fc1ccccc1OCCSc1nnnn1-c1ccccc1	none
COC(=O)CCCCC1SCC2NC(=O)NC21 (stereo not drawn)	Rin1 Abl inh 11.9 | Rin1-Abl confirm 16.1 | GFP quencher inactive
COc1ccc2nc(Nc3nc(C)c(CCC(C)C)c(=O)[nH]3)nc(C)c2c1	Rin1 Abl inh 8.2 | Rin1-Abl confirm inactive | GFP quencher inactive
COc1cc2c(cc1OC)CN(CC(=O)Nc1cccc(C)c1)CC2	Rin1 Abl inh 6.5 | Rin1-Abl confirm inactive | GFP quencher inactive
CC1(C)CC(=O)C2=C(C1)Oc1ncn(Cc3ccco3)c(=N)c1C2c1ccccc1 (stereo not drawn)	none
CC(=O)Nc1cc2c(nc1C)nc(C)n2Cc1ccc(Br)cc1	Rin1 Abl inh 17.9 | Rin1-Abl confirm 21.7 | GFP quencher inactive | GFP quench DR inactive
CCN(CC)CCNC(=O)c1ccc(NC(=O)C2CCN(c3ncnc4sc(C)c(C)c34)CC2)cc1	Rin1 Abl inh 10.4 | Rin1-Abl confirm inactive | GFP quencher inactive
CC(=O)c1cccc(NC(=O)C2(C)Cc3c(-c4cccc(C(N)=O)c4)ccnc3O2)c1 (stereo not drawn)	Rin1 Abl inh 8.2 | Rin1-Abl confirm 11.8 | GFP quencher inactive
Cc1cc(C)nc(NC(=O)c2c(Cl)cccc2Cl)n1	Rin1 Abl inh 4.4 | Rin1-Abl confirm inactive | GFP quencher inactive
Nc1ccc(-c2nc3ccc(N)cc3[nH]2)cc1	none
C[C@@H]1O[C@@H](OC[C@H]2O[C@@H](Oc3c(-c4ccc(O)c(O)c4)oc4cc(O)cc(O)c4c3=O)[C@H](O)[C@@H](O)[C@@H]2O)[C@H](O)[C@H](O)[C@H]1O	Rin1 Abl inh 15.0 | Rin1-Abl confirm 20.5 | GFP quencher inactive | GFP quench DR inactive
CN(C)S(=O)(=O)c1ccc(NC(=O)CN2CCCCCC2)cc1	none
CO/N=C(\C(=O)O)c1csc(NN=C(C)C)n1	none
CC(C)NC(=O)C1(C)CN(S(C)(=O)=O)CC(=O)N1CCc1ccccc1F (stereo not drawn)	none (no result: Rin1 Abl inh)
CCN(CC(=O)NCc1cccs1)S(=O)(=O)c1ccc([N+](=O)[O-])cc1	none
CCC(C)[C@@H]1NC(=O)N(CCCN2CCCC2=O)C1=O (stereo partly drawn)	none
O=C(c1ccco1)N1CCN(C2CN(C3CCCCC3)S(=O)(=O)C2)CC1 (stereo not drawn)	none
Cc1cc(NC(=O)CSCC(=O)OCc2nnc(-c3ccc(F)cc3)o2)no1	none
COc1ccc(C2c3[nH]c4ccccc4c3C[C@H]3C(=O)N(C4CCN(Cc5ccccc5)CC4)CC(=O)N23)cc1OC (stereo partly drawn)	Rin1 Abl inh 10.3 | Rin1-Abl confirm 8.2 | GFP quencher inactive
O=S(=O)(Nc1c(S(=O)(=O)c2ccccc2)c2nc3ccccc3nc2n1C1CCCCC1)c1ccccc1	Rin1 Abl inh 9.8, LEDGF integ inh 33.2 | Rin1-Abl confirm inactive | GFP quencher inactive
O=C1CCC([N+](=O)[O-])C(c2ccc(C(F)(F)F)cc2)N1 (stereo not drawn)	Rin1 Abl inh 8.2 | Rin1-Abl confirm inactive | GFP quencher inactive
COc1ccccc1NC(=O)C1CCCN(S(=O)(=O)c2c(C)noc2C)C1 (stereo not drawn)	none
CCOC(=O)N1CCC(N2C(=O)c3ccccc3C2Nc2ccc(C)cc2)CC1 (stereo not drawn)	none
